{"source": "PubChem BioAssay (NCI)", "note": "Compounds without any hit were thinned out: in the full panel of roughly 83,000, 20% have a hit.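 Results are percent growth after 48 hours of single-concentration exposure. 100 means growth as in untreated cells, lower positive values show inhibition; negative values down to -100 show cell death.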 A number with no mark means an inactive call. Calls of active or inactive are those of the source. The calls were made as follows: active = growth percent below 10; inactive = the rest."}
{"tested_on": "HL-60(TB) leukemia", "experiment": "NCI-60 one-dose screen, 48 h (100 = growth as untreated, 0 = no growth, -100 = all killed)", "conditions": "10 µM unless noted"}
{"molecule": "Nc1c(Cl)cccc1[N+](=O)[O-]", "growth": "112%"}
{"molecule": "Nc1ccc2c(c1Br)Cc1ccccc1-2", "growth": "56.3%"}
{"molecule": "NC(=O)SCC(=O)Nc1ccccc1-c1ccccc1", "growth": "80.3%"}
{"molecule": "N#CCCc1ccc(O)cc1", "growth": "95.6%"}
{"molecule": "CC[n+]1c(/C=C/c2ccc(N3CCCC3)cc2)cccc1/C=C/c1ccc(N2CCCC2)cc1", "growth": "-20.8% (active)"}
{"molecule": "COc1ccc(/C=C2\\Oc3cc(OCCN4CCCC4)ccc3C2=O)c(OC)c1", "growth": "75.6%"}
{"molecule": "Cc1cc(C(C)(CC(C)C)c2ccc(O)c(C)c2)ccc1O", "growth": "106%"}
{"molecule": "O=C1CC2C=CCN2C=C1NC(=O)C1CCCCC1", "note": "(stereo not given)", "growth": "101%"}
{"molecule": "COc1ccc(C2NN=C3c4ccccc4CCC32)cc1", "note": "(stereo not given)", "growth": "40.7%"}
{"molecule": "COc1ccc(S(=O)(=O)Nc2cc(/C=C\\c3cc(OC)c(OC)c(OC)c3)cc(OC)c2OC)cc1OC", "growth": "2.73% (active)"}
{"molecule": "CC(COC(=O)c1ccccc1)N1CC2CCC(C1)O2", "note": "(stereo not given)", "growth": "101%"}
{"molecule": "NC(C(=O)O)C(O)c1ccc(OCc2ccccc2)c(OCc2ccccc2)c1", "note": "(stereo not given)", "growth": "105%"}
{"molecule": "CC(C)Nc1cc(-c2c[nH]c(C(=O)N[C@H](CO)c3cccc(Cl)c3)c2)c(Cl)cn1", "growth": "3.3% (active)"}
{"molecule": "CC[C@H](C)[C@H]1NC(=O)[C@@H](N[C@](C)(O)[C@@H](N)CC(C)C)[C@@H](C)OC(=O)[C@H](Cc2ccc(OC)cc2)N(C)C(=O)[C@@H]2CCCN2C(=O)[C@H](CC(C)C)NC(=O)[C@@H](C)C(=O)[C@H](C(C)C)OC(=O)C[C@@H]1O", "growth": "-27.7% (active)"}
{"molecule": "O=C(Nc1ccc(NCCN2CCOCC2)nc1)c1ccc([N+](=O)[O-])cc1", "growth": "127%"}
{"molecule": "O=C1CC(c2nc3ccccc3s2)CN1C1CCCCC1", "note": "(stereo not given)", "growth": "91.3%"}
{"molecule": "COc1ccc2c(c1)C(c1cc(OC)c3c(c1)OCO3)C1=C(COC1=O)N2", "note": "(stereo not given)", "growth": "4.04% (active)"}
{"molecule": "O=C(NCOC(O)C(Cl)(Cl)Cl)NCOC(O)C(Cl)(Cl)Cl", "note": "(stereo not given)", "growth": "0.027% (active)"}
{"molecule": "CCCCCCCCCCCCSC1=CC(=O)C=CC1=O", "growth": "-32.3% (active)"}
{"molecule": "COc1ccccc1C(=O)Nc1cccc(NC(=O)c2ccoc2C)c1", "growth": "-18.3% (active)"}
{"molecule": "COc1ccc(N2C(=O)CC(c3cc(OC)c(OC)c(OC)c3)C3C2=NC(=O)N3C)cc1", "note": "(stereo not given)", "growth": "107%"}
{"molecule": "O=[N+]([O-])c1cc(Br)c2cccc3c2c1CC3", "growth": "94.4%"}
{"molecule": "O=C1/C=C/[C@@H](O)[C@@H]2C[C@@H](O)C[C@H]2/C=C/CCC[C@H](CCO)O1", "growth": "3.3% (active)"}
{"molecule": "COc1cc2ncnc(Nc3ccc(Oc4ccnc(C)c4)c(C)c3)c2cc1NC(=O)CC1CCSS1", "note": "(stereo not given)", "growth": "-45.8% (active)"}
{"molecule": "COc1ccc(-c2nc3ccc(-c4nc5ccc(N6CCN(C)CC6)cc5[nH]4)cc3[nH]2)cc1OC", "growth": "49.1%"}
{"molecule": "CCc1cc2c(cc1N1CCC(N3CCOCC3)CC1)C(C)(C)c1[nH]c3cc(C#N)ccc3c1C2=O", "growth": "-6.15% (active)"}
{"molecule": "CN(C)CCOc1nc2ccccc2c2c1-c1ccc(Cl)cc1C2=O", "growth": "-27.2% (active)"}
{"molecule": "O=[n+]1ccn([O-])c2ccccc21", "growth": "118%"}
{"molecule": "Nc1c(C(=O)c2ccccc2)sc2nc(-c3cc4ccccc4o3)cc(-c3ccc(Cl)cc3)c12", "growth": "114%"}
{"molecule": "COc1ccc(/C(C)=N/NC(=O)CSc2nc3ccccc3c(=O)n2Cc2ccc(S(N)(=O)=O)cc2)c(OC)c1", "growth": "102%"}
{"molecule": "COC(=O)c1cccc(Br)c1", "growth": "81.6%"}
{"molecule": "COc1ccc(Nc2nc(-c3cc(O)c(C)c(C)c3O)cs2)cc1", "growth": "7.17% (active)"}
{"molecule": "COc1cc(-c2nc(-c3nc4ccc(Cl)cc4[nH]3)cc3c2[nH]c2ccccc23)cc(OC)c1OC", "growth": "68.7%"}
{"molecule": "COc1ccc(/C=C(\\C#N)C(=O)Nc2cccc(Nc3nc(SC)nc(-c4cccc([N+](=O)[O-])c4)c3C#N)c2)cc1OC", "growth": "95%"}
{"molecule": "Nc1nc(N)c2c(n1)NC(c1ccccc1)C1CCc3ccccc3C1=N2", "note": "(stereo not given)", "growth": "-11.2% (active)"}
{"molecule": "C=C[Si](OC(C)=O)(OC(C)=O)OC(C)=O", "growth": "94.3%"}
{"molecule": "Cc1ccc(/C=C2/C(=O)N(C)c3ccc(S(=O)(=O)Nc4ccc(C(C)(C)C)cc4)cc32)s1", "growth": "97%"}
{"molecule": "Cc1nc(-n2[nH]c(=O)ccc2=O)sc1N=Nc1ccccc1", "growth": "98%"}
{"molecule": "N#Cc1c(-c2ccccc2)cc(-c2ccccc2)n(CCCC(=O)NO)c1=O", "growth": "10.2%"}
{"molecule": "O=C(Nc1ccc([N+](=O)[O-])cc1)C(=O)Nc1ccc([N+](=O)[O-])cc1", "growth": "118%"}
